# Reference: PubChem BioAssay AID686979 (National Center for Advancing Translational Sciences (NCATS), 2013)
# Screen size: about 420,000 compounds; about 50,000 (12%) were called active. Inconclusive results (about 26%) are left out. Calls come from the whole dose curve; as a rule, active = well fitted inhibition curve with a large enough effect; inconclusive = small, poorly fitted or top-dose-only effect; inactive = flat fitted curve, though single readings scatter. This excerpt belongs to a sample that is enriched for actives.
# Assay: qHTS for Inhibitors of human tyrosyl-DNA phosphodiesterase 1 (TDP1): qHTS in cells in presence of CPT; note: nearly all actives have a fitted effect of over 55% in size
# Conditions: chicken DT40 Tdp1-/-;hTDP1 cells + 20 nM CPT, ATP luminescence, 48 h; series mostly up to 46.2 µM; activity change, negative = growth inhibition: at the top concentration
# From the text: Human tyrosyl-DNA phosphodiesterase 1 (TDP1) is a novel repair gene, and we propose to use it as a new target for anticancer drug development. TDP1 is not an essential protein, but under treatment with topoisomerase I poison (camptothecin: CPT), TDP1 works as a critical factor for cell survival. To directly identify novel TDP1 inhibitors active in a cellular environment, we have knocked-out the Tdp1 gene in chicken DT40 cells (Tdp1-/-) and generated a complemented counterpart cells that contains a stable transfection of the human TDP1 gene (Tdp1-/-;hTDP1 cells). For the primary screen, Tdp1-/-;hTDP1 cells will be exposed to small molecules in the presence or absence of CPT, and their growth kinetics will be evaluated after 48 hours by measuring ATP activity. […] The hit compounds will then be evaluated in the presence or absence of CPT using Tdp1-/- cells. […] In tertiary assays, biochemical gel-based assays will be used to assess whether the hit compounds specifically target TDP1. To this end, we have screened this cell line against the MLSMR in two primary screens. In one screen we add CPT and in the other we screen in the absence of CPT; this AID represents the screen where CPT was present. NIH Chemical Genomics Center [NCGC] NIH Molecular Libraries Probe Centers Network [MLPCN] MLPCN Grant: MH095538 Assay Submitter (PI): Yves Pommier, NCI
# DT40-hTDP1 cells with 20 nM Camptothecin (add 20 microL of 1 mM CPT stock in 1 L of cell culture medium) were dispensed at 400 cells/5microL/well in tissue culture treated 1536-well white wall/solid bottom assay plates (Greiner Bio-One North America, NC, U.S.A.) using a Multidrop Combi 8 channel dispenser (Thermo Fisher, Waltham, MA, USA). 23 nL compounds and controls were transferred using the pin tool (Kalypsys, San Diego, CA, USA) to the assay plates. The assay plates were then incubated at 37 masculineC for a minimum 48 hr. Three microL of Cell Titer Glo solution was added to the plates and incubated at RT in dark for 30 min. Luminescence was read using ViewLux (Perkin Elmer) with 1 sec exposure slow speed, high gain and 2x binning.
# % is set by controls: 0 for no effect and ±100 for the full control effect; potency is the fitted concentration of half-maximal effect.
Compound,"activity change, negative = growth inhibition",Potency
COc1ccc2c(c1OC)C(=O)N(c1ccc(O)cc1)C2,-0.711% (inactive),
Cc1cc(-c2ccc(C)c(S(=O)(=O)N3c4ccccc4CC3C)c2)on1 (configuration not stated),,18.4 µM (active)
CCOc1ccc(S(=O)(=O)NCCSc2ccccc2)cc1,-6.71% (inactive),
CC(O)c1nc2ccccc2n1Cc1ccc([N+](=O)[O-])cc1 (configuration not stated),-5.01% (inactive),
CC(C)N(C)C(=O)CCc1nnc(CCc2c[nH]c3ccccc23)o1,-6.4% (inactive),
CCc1cccc(NC(=O)CCC(=O)O)c1,-0.994% (inactive),
Cc1ccccc1N/N=C/c1ccc(N2CCOCC2)cc1,-18.7% (inactive),
COC(=O)c1c(C)oc(C)c1S(=O)(=O)NCc1ccc(Cl)cc1,-20.3% (inactive),
CCOc1cccc2c1OC1(CCCCC1)N1N=C(c3cccnc3)CC21 (configuration not stated),-25.9% (inactive),
COc1cc(C(=O)NCc2nnc(SCC(=O)Nc3nc4ccc(C)cc4s3)o2)cc(OC)c1OC,,4.11 µM (active)
Cc1cc(CNC(=O)C2CCC(=O)N(CCc3ccc(Cl)cc3)C2)no1 (configuration not stated),-10% (inactive),
COc1cc2c(-c3ccc4c(c3)OCO4)c(-c3ccsc3)oc(=O)c2cc1OC,,16.4 µM (active)
O=C(NCCCNc1ccc([N+](=O)[O-])cc1Cl)c1ccccc1F,6.04% (inactive),
Cc1nc2ccc(C(=O)O)cc2[nH]1,3.42% (inactive),
O=C(CCNC(=O)c1ccc([N+](=O)[O-])cc1)NC1CCCCC1,-24.5% (inactive),
FC(F)(F)c1nc(-c2ccccc2)ncc1-c1nnnn1-c1ccccc1,,20.6 µM (active)
COc1ccc(CCNC(=O)c2cc3cccc4c3n2CC(C)S4)c(OC)c1OC (configuration not stated),,20.6 µM (active)
Cc1ccc(C)c(NC(=O)CSc2nc3c(oc4ccccc43)c(=O)n2-c2ccccc2)c1,,14.6 µM (active)
COc1cc(OC)cc(C(=O)NC2CCN(C(=O)N3c4ccccc4Sc4ccccc43)CC2)c1,,29.1 µM (active)
COc1ccc(Cl)cc1NC(=O)COc1ccc2c(c1)OCO2,4.49% (inactive),
COC(=O)[C@@H]1C[C@H](NC(=O)c2ccccc2C(F)(F)F)CN1Cc1cccc(O)c1,9.61% [at 9.04 µM] (inactive),

Compound,"activity change, negative = growth inhibition",Potency
COc1ccc(CNC(=O)COC(=O)c2sccc2C)cc1OC,-16.2% (inactive),
COc1ccc(CCNC(=O)CC2SC(=Nc3cc(C)cc(C)c3)NC2=O)cc1OC (configuration not stated),-27.2% (inactive),
COc1cccc(CN2CCNC(=O)C2CC(=O)N(C)CCc2ccccn2)c1 (configuration not stated),10.9% (inactive),
CSc1nc2ccc(S(=O)(=O)N3CCc4ccccc43)cc2s1,,16.4 µM (active)
CCOc1cc(/C=N/NC(=O)c2ccc(CSc3nncn3C)cc2)ccc1OCC(=O)N1CCOCC1,0.321% (inactive),
CC(C)c1ccc(NC(=O)c2cc(S(=O)(=O)N3CCc4ccccc4C3)ccc2F)cc1,-23% (inactive),
O=C(Nc1ccccc1F)c1ccc(Cn2cc(Br)cn2)cc1,-29.2% (inactive),
COc1cc(OC)cc(C(=O)Nc2ccc(S(=O)(=O)Nc3cc(C)on3)cc2)c1,-1.33% (inactive),
O=C1CSC(c2ccc(Cl)cc2)N1 (configuration not stated),-5.3% (inactive),
CCOC(=O)c1cc(-c2sc(NC(=O)c3ccccc3)nc2C)n(Cc2ccccc2)n1,,16.4 µM (active)
CC(C)(O)C#Cc1ccc(CNC[C@H]2O[C@@H](n3cnc4c(=O)[nH]c(N)nc43)[C@H](O)[C@@H]2O)s1,12.5% (inactive),
O=[N+]([O-])c1ccc2c(c1)C(N1CCOCC1)/C(=C/C1(O)CCCCC1)O2 (configuration not stated),1.25% (inactive),
Cc1ccc(O)c(NC(=O)c2cc(-c3ccc(F)cc3)no2)c1,-16.7% (inactive),
CN(CCO)C(=O)c1nc[nH]c1C(=O)N(C)Cc1ccccc1,-26.5% (inactive),
Cc1cc(C)cc(Oc2nc3c(C)cccn3c(=O)c2/C=C(\C#N)C(=O)NC2CCS(=O)(=O)C2)c1 (configuration not stated),,16.4 µM (active)
CC(C)c1ccc(Cc2nnc(NCCCO)[nH]c2=O)cc1,0.449% (inactive),
Cc1ccc(O)c(/C=N/NC(=O)COc2ccc3c(C)cc(=O)oc3c2)c1,,20.6 µM (active)
Cn1c(=O)c2c(nc(N3CCOCC3)n2CCNC2=NCCC2)n(C)c1=O,-6.91% (inactive),
COC(=O)Cn1nc(-c2ccccc2)c2cc(Cl)ccc21,-2.26% (inactive),
Cc1ccc(C(=O)Nc2ccc(C(=O)O)cc2)cc1S(=O)(=O)Nc1ccccc1,0.932% (inactive),
O=c1c(O)c(Br)ccc2c(Br)c(O)c(O)c(O)c12,-8.83% [at 9.04 µM] (inactive),

Compound,"activity change, negative = growth inhibition",Potency
O=C(NCc1ccccn1)c1cc(Br)ccc1Cl,-2.09% (inactive),
CCN(CC)c1ccc(/C=N/NC(=O)CNC(=O)c2cccnc2)cc1,31.8% (inactive),
O=C(NNC(=S)NCc1ccco1)C(c1ccccc1)c1ccccc1,2.82% (inactive),
O=C(CCSc1ccccc1)N1CCN(c2ccccc2F)CC1,-4.21% (inactive),
CCN(CC)C(=O)C1=C(C)N(Cc2ccc(OC)cc2)C(=O)C(CC(=O)NCc2ccco2)C1 (configuration not stated),-18.4% (inactive),
COCCNC(=O)COc1ccc(N(C)S(=O)(=O)c2ccc3ccccc3c2)cc1,-15.1% (inactive),
O=C(Cn1nc([N+](=O)[O-])nc1Br)NC1CCCCC1,-3.93% (inactive),
COc1ccc(OC)c(CNC(=O)C2CCCN(c3nc4ccccc4o3)C2)c1 (configuration not stated),-4.53% (inactive),
Cc1c(Cl)cccc1NC(=S)NCC(O)c1ccccc1 (configuration not stated),4.14% (inactive),
COc1ccc(OCCNS(=O)(=O)Cc2ccccc2)cc1,-12% (inactive),
CC1CC(C)CN(C/C=C/c2ccccc2[N+](=O)[O-])C1 (configuration not stated),-20.7% (inactive),
COc1ccc(S(=O)(=O)N(C)CC(=O)NCCCN2CCOCC2)cc1Cl,3.43% (inactive),
CCOC(=O)CNC(=O)c1cc2c(=O)n3cccc(C)c3nc2s1,-15.6% (inactive),
COc1cccc(NC(=O)N2CCC(NC(=O)C(Cc3cccc(C)c3)NC(C)=O)CC2)c1 (configuration not stated),-13.8% (inactive),
O=C(O)c1ccc(S(=O)(=O)N2CCOCC2)o1,2.34% (inactive),
CCN(CC)CCNC(=O)CCCCCn1c(=O)[nH]c2cc(C(=O)OC)ccc2c1=O,-21.7% (inactive),
N#CCC(=O)N/N=C/c1cn(Cc2ccc3ccccc3c2)c2ccccc12,,5.8 µM (active)
O=C(CN(Cc1ccccc1)C(=O)CCC(=O)Nc1ccccn1)NCCc1ccccc1,-26.5% (inactive),
CC1(C(=O)NS(=O)(=O)c2cccc(OC(F)F)c2)CCN1C(=O)COc1ccc(Cl)cc1 (configuration not stated),-18.8% (inactive),
Cc1nn(-c2ccc(F)cc2)c(Cl)c1/C=C(/CCC(=O)O)c1nc2ccccc2s1,-25.5% (inactive),
